Reference: PubChem BioAssay AID686978 (National Center for Advancing Translational Sciences (NCATS), 2013)
Hit rate of the full screen: of about 420,000 compounds, about 64,000 (15%) were called active. Inconclusive results (about 27%) are left out. Not all results are given here. Unmarked numbers belong to inactive results. Calls follow the shape of the dose curve; as a rule, active = well fitted inhibition curve with a large enough effect; inconclusive = small, poorly fitted or top-dose-only effect; inactive = flat fitted curve, though single readings scatter.

Test: qHTS for Inhibitors of human tyrosyl-DNA phosphodiesterase 1 (TDP1): qHTS in cells in absence of CPT; also: nearly all actives have a fitted effect of over 55% in size
Details: DT40 Tdp1-/- hTDP1 cells, no CPT, ATP luminescence, 48 h; activity change, negative = growth inhibition: at 46.2 µM (top of the series)
Excerpt: Human tyrosyl-DNA phosphodiesterase 1 (TDP1) is a novel repair gene, and we propose to use it as a new target for anticancer drug development. TDP1 is not an essential protein, but under treatment with topoisomerase I poison (camptothecin: CPT), TDP1 works as a critical factor for cell survival. To directly identify novel TDP1 inhibitors active in a cellular environment, we have knocked-out the Tdp1 gene in chicken DT40 cells (Tdp1-/-) and generated a complemented counterpart cells that contains a stable transfection of the human TDP1 gene (Tdp1-/-;hTDP1 cells). For the primary screen, Tdp1-/-;hTDP1 cells will be exposed to small molecules in the presence or absence of CPT, and their growth kinetics will be evaluated after 48 hours by measuring ATP activity. […] The hit compounds will then be evaluated in the presence or absence of CPT using Tdp1-/- cells. […] In tertiary assays, biochemical gel-based assays will be used to assess whether the hit compounds specifically target TDP1.
To this end, we have screened this cell line against the MLSMR in two primary screens. In one screen we add CPT and in the other we screen in the absence of CPT; this AID represents the screen where CPT was absent.
NIH Chemical Genomics Center [NCGC]
NIH Molecular Libraries Probe Centers Network [MLPCN]
Assay Submitter (PI): Yves Pommier, NCI
DT40-hTDP1 cells without 20 nM Camptothecin (add 20 microL of DMSO in 1 L of cell culture medium) were dispensed at 400 cells/5microL/well in tissue culture treated 1536-well white wall/solid bottom assay plates (Greiner Bio-One North America, NC, U.S.A.) using a Multidrop Combi 8 channel dispenser (Thermo Fisher, Waltham, MA, USA). 23 nL compounds and controls were transferred using the pin tool (Kalypsys, San Diego, CA, USA) to the assay plates. The assay plates were then incubated at 37 masculineC for a minimum 48 hr. Three microL of Cell Titer Glo solution was added to the plates and incubated at RT in dark for 30 min. Luminescence was read using ViewLux (Perkin Elmer) with 1 sec exposure slow speed, high gain and 2x binning.
% is scaled to controls: 0 for no effect and ±100 for the full control effect; potency is read from the fitted curve at half-maximal effect.

Point of comparison: `CCC(C(=O)Nc1c(C)cccc1C)n1c(-c2cc(C)cs2)nc2ccccc21` (stereo not drawn), “activity change, negative = growth inhibition” value -14.6%. Against it:
- COc1cccc(C(=O)NNC(=O)/C=C/c2ccccc2)c1 — higher, 19.2%
- Cc1ccsc1C(=O)N[C@@H](C)c1nnc2ccccn12 — higher, -7.07%
- Nc1nc2[nH]c(=O)c(=O)[nH]c2c(=O)[nH]1 — higher, 15.7%
- CCOC(=O)CSc1nc2c(c(=O)n(Cc3ccccc3Cl)c(=O)n2C)n1C — higher, -3.48%
- CCOC(=O)n1c(SCC(=O)N(CC)CC)nc2ccccc21 — lower, -16.7%
- CN(Cc1ccco1)c1ncncc1-c1ccoc1 — higher, -6.14%
- CCc1ccc(Oc2coc3cc(OC(=O)c4cc5ccccc5oc4=O)ccc3c2=O)cc1 — higher, -9.4%
- Cc1cn(COC/C=C/c2ccccc2)c(=O)[nH]c1=O — higher, -2.88%
- O=C(NCc1ccccn1)c1c(O)c2c([nH]c1=O)CCCC2 — higher, -7.3%
- Cc1cc(Cl)c(S(=O)(=O)Nc2ccc3c(c2)OCCO3)cc1OCC(N)=O — lower, -29.7%
- Cc1ccc(/C=N/NC(=O)Cn2ccc(C(F)(F)F)n2)o1 — higher, -0.299%
- Cc1cc(-c2n[nH]c(=S)n2-c2ccc(C)c(C)c2)no1 — higher, -4.09%
- Cc1cc(C)c2oc(C(=O)Nc3ccc(S(=O)(=O)Nc4nccc(C)n4)cc3)cc(=O)c2c1 — lower, -26%
- CCNC(=S)Nc1cccc(Cl)c1C — lower, -27.6%
- Cc1cc(Cl)ccc1NC(=S)NCCCN1CCCC1=O — higher, 3.78%
- S=C(NCc1ccco1)NCc1ccccc1Cl — higher, 13.1%
- Cc1cc(F)ccc1NC(=S)NCCc1ccccc1 — higher, -10.9%
- Clc1ccc(CSc2nnc([C@@H]3CCCN3)o2)cc1 — lower, -17%
- CS(=O)(=O)c1ccccc1C(=O)Nc1ccc2sccc2c1 — higher, 14.5%
- O=C(/C=C/c1ccccc1[N+](=O)[O-])OCC(=O)N1CCCC1 — higher, 18.5%
- O=C(CCSCc1cccc(F)c1)NCc1ccccc1 — higher, -7.79%
- CCC(C)c1ccc(O)c(/C=N/O)c1 (stereo not drawn) — higher, 16.9%
- Cc1cc(C)n(-c2nc(O)cc(=O)[nH]2)n1 — higher, 8.33%
- CS(=O)(=O)N(CC(=O)NC1CCCC1)Cc1ccc(F)cc1 — higher, -6.2%
- Cc1ccc(OCC(=O)N2CCN(C(=O)c3cccnc3)CC2)cc1 — higher, -10.2%
- Cc1ccc(NC(=O)Cc2nc(COC(=O)C(C)NS(=O)(=O)c3ccc(C)cc3)cs2)cc1 (stereo not drawn) — lower, -26.5%
- O=C(Nc1ccccc1)Nc1nc2ccccc2s1 — higher, -2.58%
- O=C(O)c1ccccc1C(=O)Nc1nc(-c2ccccc2)cs1 — higher, -0.805%
- Cc1ccc(C(=O)NNC(=O)c2cccs2)cc1 — lower, -20%
- CC(=O)c1ccc(NC(=O)N[C@@H](Cc2ccccc2)C(=O)O)cc1 — higher, -2.61%
- CC(=O)Nc1ccc(S(=O)(=O)Nc2nc(-c3ccc(C(C)(C)C)cc3)cs2)cc1 — lower, -17.4%
- CC(=O)c1ccc(NC(=O)CSc2nnc(NC(=O)Nc3ccccc3)s2)cc1 — lower, -28.6%
- CCC(=O)Nc1ccc(C(=O)Nc2cc(C)on2)cc1 — higher, 2.69%
- Cc1nc(NNC(=O)c2ccccc2)cc(-c2ccccc2)n1 — higher, -10.7%
- CN1C(=O)C2(OCCCO2)c2cc(Cl)ccc21 — higher, 7.23%
- O=C(CNC(=O)Cc1ccccc1)NCC(=O)OCC(=O)c1ccccc1Cl — lower, -18.5%
- O=C(c1snnc1-c1ccccc1)N1CCOCC1 — higher, 7.46%
- Cc1nn(C(C)CC(=O)O)c(C)c1C (stereo not drawn) — higher, 5.41%
- CCN1N=C(c2ccccc2)CCC1=O — higher, 0.898%
- CCN(CC(=O)NCCc1ccccc1)S(=O)(=O)c1ccc(C)cc1 — higher, -8.2%
- COCC(=O)N1CCC2(CCCN(c3ccccc3)C2)CC1 — lower, -15.7%
- COc1ccc(C(=O)OCC(=O)NCC2CCCO2)cc1[N+](=O)[O-] (stereo not drawn) — higher, 12.4%
- COc1ccc(C(CNC(=O)c2cc3c(s2)CCCC3)N2CCOCC2)cc1 (stereo not drawn) — higher, 0.592%

For `CCN(CC)C(=O)CSc1nc2ccsc2c(=O)n1Cc1ccccc1Cl`, the Potency was 23.1 µM (active).
With `Cc1[nH]c(=O)c(C(=O)/C=C/c2ccccc2)c2c1CCCC2` the Potency was 5.8 µM (active).
For `Cc1ccc(NC(=S)NCCc2ccc(Cl)cc2)c(C)c1`, the Potency was 18.4 µM (active).
For `Cc1ccc(NC(=S)NCc2ccccc2Cl)c(C)c1`, the Potency was 20.6 µM (active).
With `CCC(C(=O)NCc1ccccc1)n1c(Cc2cc(F)cc(F)c2)nc2ccccc21` (stereo not drawn) the Potency was 16.4 µM (active).
With `CC(=O)Nc1ccc(C(=O)Nc2nc(-c3cc(C)n(Cc4ccccc4)c3C)cs2)cc1` the Potency was 14.6 µM (active).
In the case of `CSc1nsc(NC(=O)Nc2ccccc2)n1`, the Potency is reported as 20.6 µM (active).
In the case of `CC(=O)Nc1ccc(-c2csc(NC(=O)Nc3ccccc3)n2)cc1`, the Potency is reported as 1.16 µM (active).
With `Cc1ccc(-c2csc(NNC(=O)c3ccccc3)n2)cc1` the Potency was 5.17 µM (active).
